# Screens from PubChem.
# FXIa inh mix: inhibitors of human coagulation factor XIa, pooled mixtures. purified FXIa, fluorogenic substrate. AID 680. inhibition, % at 5 µM. 62,000 tested, 0.19% active;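 also: each value is inhibition by a whole ten-compound pool holding the compound; 0% = enzyme with no mixture and 100% = wells lacking enzyme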
# Cathepsin G inh: blocks human cathepsin G enzyme activity; inhibition, % at 5 µM (by protocol); purified enzyme, AMC-tetrapeptide fluorescence, pooled mixtures; 62,000 tested, 0.2% active; P08311;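 active = inhibition above 20% in each of the two mixture wells holding the compound; inactive = inhibition of 20% or less in either well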;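 also: 0% = enzyme control without mixture and 100% = blank lacking enzyme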
# FXIIa inh mix: blocks human factor XIIa in pooled compound mixtures; P00748; purified FXIIa, fluorogenic substrate; inhibition, % at 5 µM; 62,000 tested, 0.2% active; AID 684;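 also: 0% = enzyme without compound and 100% = no enzyme blank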
# Target sequence (P00748 20-372 limits assumed): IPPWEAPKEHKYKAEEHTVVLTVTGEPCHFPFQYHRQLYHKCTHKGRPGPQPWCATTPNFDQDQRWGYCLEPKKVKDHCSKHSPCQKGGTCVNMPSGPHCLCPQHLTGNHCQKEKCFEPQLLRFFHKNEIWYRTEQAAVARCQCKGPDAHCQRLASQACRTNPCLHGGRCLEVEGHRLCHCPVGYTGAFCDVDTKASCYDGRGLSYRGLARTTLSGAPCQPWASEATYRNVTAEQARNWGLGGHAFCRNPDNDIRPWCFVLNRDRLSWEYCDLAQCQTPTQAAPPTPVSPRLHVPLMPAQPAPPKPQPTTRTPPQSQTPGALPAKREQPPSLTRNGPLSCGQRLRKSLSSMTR
# Target sequence (P00748 373-615 limits assumed): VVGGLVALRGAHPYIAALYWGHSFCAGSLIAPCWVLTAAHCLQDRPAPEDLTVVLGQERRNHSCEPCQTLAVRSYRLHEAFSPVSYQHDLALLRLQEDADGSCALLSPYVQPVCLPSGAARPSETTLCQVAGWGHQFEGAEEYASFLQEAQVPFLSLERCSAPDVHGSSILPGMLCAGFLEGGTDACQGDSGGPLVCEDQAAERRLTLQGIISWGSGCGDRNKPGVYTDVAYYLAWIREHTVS
# C1s inh: blocks human complement C1s protease activity. purified C1s, fluorogenic AMC substrate, pooled mixtures. AID 538. mean inhibition % of two 10-compound mixtures (stronger effect = higher value), % at 5 µM (by protocol). 62,000 tested, 0.16% active. P09871;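 active = inhibition above 20% in each of the two 10-compound mixture wells holding the compound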;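 also: 0% = enzyme wells lacking compound mixture and 100% = no-enzyme blank wells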
# Candida biofilm: kills Candida albicans biofilms | C. albicans biofilm + clotrimazole, Alamar Blue | inhibition, % at 6 µM | 85,000 tested, 0.14% active;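 active = inhibition above 20%; inactive = inhibition below 20%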;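 also: preformed 24 hr biofilms exposed to compound for 48 hr; 0% = biofilm without compound and 100% = blank killed by clotrimazole plus chlorhexidine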
# BAP1 inh: inhibitors of human BAP1 deubiquitinase. Q92560. recombinant BAP1, Ub-AMC hydrolysis fluorescence kinetic; stronger effect = lower value. 72,000 tested, 0.48% active. activity remaining (% of control), % at 20 µM;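 active = activity remaining at or below 50% of control, provided the compound also passes the data quality filters; inactive = the rest, including low values that fail the filters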;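 also: 100% = DMSO wells rate and 0% = substrate alone blank rate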
# The depositor's hits bear a star; i = inactive; x = no result given. Most compounds without a hit are left out; they make up all but 0.8% or so of the library. Rule as the data show it, unless noted: active = inhibition above about 20% (passing the limit was not always enough); inactive = the rest.
SMILES,FXIa inh mix,Cathepsin G inh,FXIIa inh mix,C1s inh,Candida biofilm,BAP1 inh
COc1ccccc1C(=O)Oc1ccc(C(C)C)cc1,x,x,x,x,58*,x
Cc1ccc(C(=O)Nc2ccc(S(=O)(=O)O)c3cc(S(=O)(=O)O)cc(S(=O)(=O)O)c23)cc1NC(=O)c1cccc(NC(=O)Nc2cccc(C(=O)Nc3cc(C(=O)Nc4ccc(S(=O)(=O)O)c5cc(S(=O)(=O)O)cc(S(=O)(=O)O)c45)ccc3C)c2)c1,x,x,x,x,x,19*
Cc1cc(=O)[nH]c(SCC(=O)Nc2ccc(C(=O)O)cc2)n1,x,x,x,x,2,x
CCOC(=O)c1sc(=NC(=O)c2cccc(OC)c2)n(C)c1C,5,-2,2,-7,0,84
N#C/C(=C\c1ccc(O)c(O)c1)C(=O)NCCCNC(=O)/C(C#N)=C/c1ccc(O)c(O)c1,x,x,x,x,x,85
Nc1nc(Cn2nnc(-c3ccccc3Cl)n2)nc(N2CCOCC2)n1,3,0,21*,2,2,76
COC(=O)c1ccccc1NC(=O)c1cc2sccc2n1C,-3,31*,3,-5,5,x
O=C(Oc1cc2oc(=O)c3c(c2cc1Cl)CCCC3)c1ccco1,2,6,-16,-27,5,i
O=c1[nH]c2ccc(Cl)cc2c(-c2ccccc2)c1N1CCOCC1,-4,7,9,-3,-8,91
COc1ccc(OC)c(NC(=O)CN(c2ccc(C(C)C)cc2)S(=O)(=O)c2c(C)noc2C)c1,27,29,-17,39,6,64
Cc1cc(C)n(-c2cccc(Cl)c2)c(=O)c1C#N,9,2,13,2,0,100
CCCN(c1ccc(C(C)C)cc1)S(=O)(=O)c1c(C)noc1C,8,-1,35*,-1,7,56
Cc1cnc(C(=O)Nc2ccccc2-c2ccc(C)o2)cn1,-2,28*,5,-16,0,107
COc1ccc(-c2nc3ccccc3s2)cc1O,-4,1,5,-68,4,104
Cc1cc(C)cc(N2CCCn3c2nc2c3c(=O)n(CCN3CCOCC3)c(=O)n2C)c1,23*,5,13,0,3,140
CC1=CC(=O)C=C(C)C1=NOC(=O)c1cccc([N+](=O)[O-])c1,x,x,x,x,86*,x
O=C(CSc1cn(CCNC(=O)c2ccccc2)c2ccccc12)NCc1ccco1,16,-2,15,-24,22*,96
CCOCCCNC(=O)CN1C(=O)CSc2cc(S(=O)(=O)N3CCCCCC3)ccc21,-2,7,-2,3,4,116
CCOc1ccc(S(=O)(=O)N(CC(=O)O)c2ccc(C)cc2)cc1,-1,3,48*,3,7,92
O=c1c(O)c(-c2ccc(O)cc2O)oc2cc(O)cc(O)c12,9,1,2,-1,11,x
Cc1cccc(OCCSc2nc3ccccc3n2CCC(=O)O)c1,x,x,x,x,x,57
Cc1ccc(S(=O)(=O)n2nc(OC(=O)c3c(-c4ccccc4Cl)noc3C)cc2N)cc1,5,10,-5,10,x,88
COc1ccccc1OCC(=O)Nc1oc(-c2ccccc2)c(-c2ccccc2)c1C#N,-3,-3,8,-28,4,x
COc1ccc(Cl)cc1NC(=O)CCN1CCN(c2ccccc2C)CC1,5,11,-13,67*,x,64
CC(C)NC(=O)CN(CCc1ccccc1)S(C)(=O)=O,10,14,22*,8,4,121
SMILES,FXIa inh mix,Cathepsin G inh,FXIIa inh mix,C1s inh,Candida biofilm,BAP1 inh
CCOC(=O)N1CCC(NC(=O)C2CCCN(Cc3nc(-c4cccc(Cl)c4)oc3C)C2)CC1 (configuration not stated),21*,4,1,-10,x,108
CCS(=O)(=O)NCc1csc(-c2ccccc2)n1,7,11,4,17,25*,104
CC1=C(/C=C/C(C)=C/C=C/C(C)=C\C(=O)O)C(C)(C)CCC1,x,x,x,x,x,79
CC1CCN(S(=O)(=O)c2ccc(NC(=O)Cc3ccccc3)cc2)CC1,x,x,x,x,0,x
COc1ccc2c(c1)CCc1c(C(=O)NCCCn3ccnc3)noc1-2,4,36*,4,-4,0,113
O=C(NCCCCCCNC(=O)C1CCCC1)C1CCCC1,x,x,x,x,5,x
COc1ccc2c(c1)CCc1c(C(=O)NCc3ccco3)noc1-2,15,56*,13,11,6,89
CCOC(=O)N1CC=C2C(C#N)=C(N)C(C#N)(C#N)[C@H](c3ccccc3OCC)[C@H]2C1,6,10,4,64*,10,99
CCc1ccccc1NC(=O)/C(=C/c1ccco1)c1ccccc1,x,x,x,x,67*,x
